The nature of assay [1]: Primary qHTS for inhibitors of nuclear receptor binding SET domain protein 2 (NSD2) in an isogenic RCH-ACV NSD2 p.E1099K mutant (9B) (AID 1645876; active = well fitted inhibition curve with a large enough effect; note: nearly all actives have a fitted effect of over 70% in size).
Assay [2] is described as follows: qHTS drug screen for cell cycle checkpoint inhibitors in PARPi-resistant BRCA-mutant ovarian cancer cell lines. (AID 1963452). The following applies: PEO1/OlaR viability, CellTiter-Glo luminescence, 96 h; for Z-AUC: stronger effect = lower value. Summed up: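 PEO1, PEO4 and PEO1/OlaR ovarian cancer cells, 600 per well, exposed 96 h at 37C to a dilution series. Viability read by CellTiter-Glo luminescence, normalized to DMSO and empty wells; activity summarized as Z-AUC.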
Background: qHTS replaces the single test concentration by a dilution series.

Molecules are shown by their SMILES. Inconclusive results are not listed. Active and inactive are the calls of the source. Unless noted, calls come from the whole dose curve.
Potency is the fitted concentration of half-maximal effect.

On to `CC1(C)CC[C@]2(NC(=O)C(C)(F)F)CC[C@]3(C)[C@H](C(=O)C=C4[C@@]5(C)C=C(C#N)C(=O)C(C)(C)[C@@H]5CC[C@]43C)[C@@H]2C1`, for which the values for the Potency in assay [1] and in assay [2] were 9.34 µM (active) and 1.38 µM (active), respectively. In addition, the figures for the Z-AUC in assay [2] (PEO1 parental Z-AUC) and in assay [2] (PEO4 Z-AUC) were -1.7 and -2.21, respectively.
`COC(=O)[C@]12CCC(C)(C)C[C@H]1[C@H]1C(=O)C=C3[C@@]4(C)C=C(C#N)C(=O)C(C)(C)[C@@H]4CC[C@@]3(C)[C@]1(C)CC2`: the Potency in assay [1] was 8.33 µM (active). For the same compound, the Z-AUC in assay [2] (PEO1 parental Z-AUC) was -0.983; in assay [2] (PEO4 Z-AUC) it was -1.45; in assay [2], 0.111 (inactive).

For the origin of these results see PubChem BioAssay (NCATS).
